# Hits are enriched below; roughly 27% of the tested compounds scored in any of these assays.
# CYP2C9 inh: human CYP2C9 inhibition | P11712 | CYP2C9 Supersomes, luciferin-H conversion, luminescence | inhibition, % at 5 µM | hit rate 20% among 96,000 | AID 777;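 active = blocking of liver enzyme CYP2C9 beyond about 50% at 5 µM, limit read from the data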
# CYP2C19 inh: blocks human cytochrome P450 2C19 | CYP2C19 Supersomes, luciferin-H EGE luminescence, 30 min | AID 778 | hit rate 21% among 96,000 | inhibition, % at 5 µM;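 active = CYP2C19 inhibition above a set limit at 5 µM in the primary screen, cut at about 50% in these data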;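 note: plate controls were negative control wells for no effect and 2.5 mM tranylcypromine positive control for full effect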
# CYP2C19 activ: increases human CYP2C19 enzyme activity; P33261; recombinant CYP2C19, luciferin-H EGE luminescence; hits give high values; 0 = fully inhibited enzyme, 1 = untreated enzyme; activation factor at 5 µM; 96,000 tested, under 10 active; AID 1025;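 active = activation factor of at least 2 at 5 µM in the primary screen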;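 note: 0 = wells with 2.5 mM tranylcypromine and 1 = vehicle-only wells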
# CYP2C9 activ: CYP2C9 (human) activation; P11712; recombinant CYP2C9, luciferin-H conversion, luminescence; hits give high values; factor 1 = untreated enzyme, 0 = blocked; activation factor at 5 µM; hit rate 1.4% among 96,000; AID 1024;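 active = activation factor of 2 or more for CYP2C9 at a 5 µM dose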;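 note: 0 = sulfaphenazole-blocked wells and 1 = vehicle-only wells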
# PTK2B oligo ant: Pyk2 (human) oligomerization antagonism; Q14289; Q293 cells, Pyk2 FERM NanoBiT luminescence; hits give low values; z-score (the deposit names both 25 µM and 10 µM); hit rate 0.83% among 99,000;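 active = Z-score of -3 or lower, scaled per plate to the spread of control and sample wells; inactive = z-score above -3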;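 note: negative z-score means lost luminescence so less FERM oligomerization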
# Cav32 inh: blocks human Cav3.2 T-type calcium channel | O95180 | Cav3.2-expressing cells, Fluo-4 calcium fluorescence FDSS; hits give low values | B-score at 10 µM | hit rate 4% among 100,000 | AID 449739;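 active = single-dose well whose peak fluorescence ratio is a statistical outlier from its plate by either plate-standardised score or position-corrected B-score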
# Target sequence (O95180 whole entry, looked up): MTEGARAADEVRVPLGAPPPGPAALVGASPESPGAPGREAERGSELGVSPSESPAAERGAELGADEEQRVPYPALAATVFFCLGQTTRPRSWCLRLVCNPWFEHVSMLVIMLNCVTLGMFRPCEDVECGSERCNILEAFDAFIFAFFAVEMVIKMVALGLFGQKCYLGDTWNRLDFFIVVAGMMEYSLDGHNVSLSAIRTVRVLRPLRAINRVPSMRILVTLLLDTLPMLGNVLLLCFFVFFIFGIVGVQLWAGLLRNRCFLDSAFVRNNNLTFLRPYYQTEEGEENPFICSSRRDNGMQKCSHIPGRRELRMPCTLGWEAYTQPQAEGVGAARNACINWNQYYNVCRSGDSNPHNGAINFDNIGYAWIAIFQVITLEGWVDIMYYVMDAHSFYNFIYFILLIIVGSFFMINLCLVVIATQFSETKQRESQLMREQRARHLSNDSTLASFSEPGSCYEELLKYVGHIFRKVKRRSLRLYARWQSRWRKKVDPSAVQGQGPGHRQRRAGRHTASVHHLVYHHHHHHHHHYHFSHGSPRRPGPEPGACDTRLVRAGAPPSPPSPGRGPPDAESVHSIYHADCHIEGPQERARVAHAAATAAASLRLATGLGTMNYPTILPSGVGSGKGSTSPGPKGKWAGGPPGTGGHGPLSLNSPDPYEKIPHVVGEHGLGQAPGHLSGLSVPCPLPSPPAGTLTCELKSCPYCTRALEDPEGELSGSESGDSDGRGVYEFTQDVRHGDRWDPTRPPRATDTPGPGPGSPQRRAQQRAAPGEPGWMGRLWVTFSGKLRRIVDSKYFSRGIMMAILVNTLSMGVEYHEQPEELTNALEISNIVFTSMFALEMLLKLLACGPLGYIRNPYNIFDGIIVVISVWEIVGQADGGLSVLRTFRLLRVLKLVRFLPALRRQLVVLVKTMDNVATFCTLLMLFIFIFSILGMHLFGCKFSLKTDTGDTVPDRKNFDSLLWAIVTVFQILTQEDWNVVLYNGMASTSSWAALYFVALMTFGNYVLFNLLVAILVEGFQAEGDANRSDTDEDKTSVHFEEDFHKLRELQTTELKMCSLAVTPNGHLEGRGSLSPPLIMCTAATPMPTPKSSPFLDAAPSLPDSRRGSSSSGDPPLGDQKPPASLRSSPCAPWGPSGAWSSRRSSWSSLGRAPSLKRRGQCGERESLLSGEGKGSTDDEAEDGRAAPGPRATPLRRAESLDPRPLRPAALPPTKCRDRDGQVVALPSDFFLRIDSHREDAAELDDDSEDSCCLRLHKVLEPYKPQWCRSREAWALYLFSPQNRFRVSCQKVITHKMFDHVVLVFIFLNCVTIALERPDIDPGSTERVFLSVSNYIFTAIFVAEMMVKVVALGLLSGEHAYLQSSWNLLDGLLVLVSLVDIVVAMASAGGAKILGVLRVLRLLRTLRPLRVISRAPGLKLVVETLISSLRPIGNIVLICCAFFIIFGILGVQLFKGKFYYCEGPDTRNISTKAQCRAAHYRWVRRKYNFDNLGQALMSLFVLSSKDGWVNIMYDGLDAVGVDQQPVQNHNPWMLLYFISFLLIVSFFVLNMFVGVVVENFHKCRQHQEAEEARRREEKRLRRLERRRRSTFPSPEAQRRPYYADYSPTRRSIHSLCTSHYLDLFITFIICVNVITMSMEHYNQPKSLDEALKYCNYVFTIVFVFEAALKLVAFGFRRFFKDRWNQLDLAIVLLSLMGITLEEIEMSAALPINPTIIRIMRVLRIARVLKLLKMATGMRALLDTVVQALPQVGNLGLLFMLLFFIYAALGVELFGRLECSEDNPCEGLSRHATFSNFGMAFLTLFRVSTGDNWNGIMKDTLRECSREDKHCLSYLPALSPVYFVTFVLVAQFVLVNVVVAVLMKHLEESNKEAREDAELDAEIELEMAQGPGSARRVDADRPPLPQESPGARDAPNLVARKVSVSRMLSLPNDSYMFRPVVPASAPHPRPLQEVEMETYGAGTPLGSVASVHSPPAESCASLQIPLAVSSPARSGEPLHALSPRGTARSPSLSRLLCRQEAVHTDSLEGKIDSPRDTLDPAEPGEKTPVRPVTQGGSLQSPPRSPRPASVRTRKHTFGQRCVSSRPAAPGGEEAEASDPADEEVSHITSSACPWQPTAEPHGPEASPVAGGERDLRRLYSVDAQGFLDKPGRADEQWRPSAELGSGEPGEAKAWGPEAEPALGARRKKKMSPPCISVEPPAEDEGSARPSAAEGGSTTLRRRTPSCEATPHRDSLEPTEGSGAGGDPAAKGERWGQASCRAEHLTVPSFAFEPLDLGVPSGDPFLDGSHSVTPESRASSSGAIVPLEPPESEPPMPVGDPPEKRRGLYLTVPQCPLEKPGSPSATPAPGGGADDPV
# * hit, by the source's call; nt = not tested or not shown.
SMILES,CYP2C9 inh,CYP2C19 inh,CYP2C19 activ,CYP2C9 activ,PTK2B oligo ant,Cav32 inh
O=C(NCc1cccnc1)c1sc2ccccc2c1Cl,33,88*,0.1,0.7,-0.22,-0.34
O=C(NNS(=O)(=O)c1ccccc1[N+](=O)[O-])c1cccc([N+](=O)[O-])c1,nt,nt,nt,nt,0.05,nt
COc1ccccc1C(=O)Nc1cc2ccccc2oc1=O,25,12,0.9,0.7,0.24,-0.015
CC(C)CCNC(=O)Cn1cc2c(n1)CCCCC2,49,6,0.9,0.5,nt,1.3
CC1=C(C(=O)OC2CCCCC2)C(c2ccc(C)o2)C2=C(CCCC2=O)N1 (centres undefined),60*,42,0.6,0.4,-0.68,-4
CCN(CC)C(=O)c1cc2sc3ccccc3c2s1,-136,27,0.7,2.4*,-0.78,-1.8
Cc1cccc(OCC(=O)Nc2cccc(O)c2)c1,22,79*,0.2,0.8,-0.14,0.79
C(#CCN1CCOCC1)COCCCOC(c1ccccc1)c1ccccc1,70*,59*,0.4,0.3,-0.97,-1
c1ccc(C(c2ccccc2)c2nc(-c3cccnc3)no2)cc1,96*,86*,0.1,0,-2.2,-2.8
COc1ccc(C(C(=O)NC2CCCCC2)N(Cc2cccs2)C(=O)Cc2c[nH]c3ccccc23)cc1 (centres undefined),68*,49,0.5,0.3,-2.5,-6.4*
CCOc1ccc(C(C)=O)cc1CN1C(=O)NC2(CCCCC2C)C1=O (centres undefined),15,34,0.7,0.8,-0.38,0.82
CCCCCOC(=O)c1c(N)n(CCOC)c2nc3ccccc3nc12,48,28,0.7,0.5,-0.16,-3.5
CCn1c(SCC(=O)OC2CCCCC2)nc2ccccc2c1=O,77*,87*,0.1,0.2,-2.3,-3.4
Cc1ccc(/C=N/n2nnnc2N)o1,-1,6,0.9,1,-0.44,-0.042
CC(=O)NC(C)C(=O)OCC(=O)Nc1ccc(Br)cc1 (centres undefined),16,54*,0.5,0.8,0.59,-0.025
Clc1ccc(OCc2nc(-c3ccncc3)no2)c(Cl)c1,95*,96*,0,0.1,0.46,-1.4
CCCC(=O)Nc1ccc2c(c1)nc(CN1CCCCC1)n2C,7,-1,1,0.9,0.48,0.81
O=C(CN1CCC(O)(c2ccccc2F)CC1)NCCc1c[nH]c2ccccc12,80*,10,0.9,0.2,-0.22,-2.5
CCOC(=O)C1Cn2c(nc3c(c2=O)C2(CCCC2)Cc2ccccc2-3)S1 (centres undefined),38,62*,0.4,0.6,-1.5,-5.4*
CCc1ccc2c(c1)c1nnc(NN)nc1n2CC,nt,nt,nt,nt,-0.42,nt
OC(COc1ccc2ccccc2c1)CN1CCCC1 (centres undefined),5,-3,1,0.9,0.79,-3.7
COC(=O)c1sc(S(=O)(=O)N2CCN(c3ccccc3)CC2)c(C(=O)OC)c1C,78*,89*,0.1,0.2,-2,-0.72
COc1ccc(OCc2ccc(C(=O)N3CCOCC3)cc2)cc1,nt,nt,nt,nt,-0.51,0.64
COC(=O)C1=C2SC(C)C(=O)N2C(N)=C(C#N)C1c1ccc(OC)c(OC)c1 (centres undefined),56*,29,0.7,0.4,-0.3,0.55
CS(=O)(=O)N1CCc2cc(-c3csc(NCC4CCCO4)n3)ccc21 (centres undefined),nt,nt,nt,nt,-0.08,1
SMILES,CYP2C9 inh,CYP2C19 inh,CYP2C19 activ,CYP2C9 activ,PTK2B oligo ant,Cav32 inh
CCO[C@H]1OC(C(=O)NCc2ccccc2)=C[C@@H](C2CC2)[C@@H]1CCCO,nt,nt,nt,nt,nt,-0.26
O=C1C(Cl)=C(NCC2CCCO2)C(=O)N1Cc1ccccc1 (centres undefined),-62,60*,0.4,1.6,0.25,0.37
CCOC(=O)c1cccc(NC(=O)CSc2nnc(-c3cccnc3)n2C)c1,38,22,0.8,0.6,-0.07,-1.3
COc1cc(C(=O)Nc2ccc(S(=O)(=O)NC(C)(C)C)cc2)cc(OC)c1OC,46,4,1,0.5,-0.13,0.76
COc1ccc(NC(=O)CSc2c(C)n[nH]c2C)cc1,8,1,1,0.9,0.59,0.25
CCn1c(COc2ccccc2)nnc1SCC(=O)c1cccc([N+](=O)[O-])c1,18,30,0.7,0.8,-0.83,-3.4
O=C1c2ccccc2C(=O)N1CCCCN(C(=O)c1cccc([N+](=O)[O-])c1)c1ccc(Cl)cc1,61*,69*,0.3,0.4,-1.5,0.47
CC(NC(=O)Nc1ccccc1)C(c1cccs1)N1CCOCC1 (centres undefined),nt,nt,nt,nt,nt,-0.59
Cc1sc2ncnc(SCC(=O)N3CCC(c4noc5ccc(F)cc45)CC3)c2c1C,79*,65*,0.4,0.2,1.3,nt
CC(NC(=O)Cc1cccs1)c1ccncc1 (centres undefined),66*,64*,0.4,0.3,-0.14,0.14
CCOc1cc(C)c(C(C)C)cc1S(=O)(=O)N1CCOCC1,16,45,0.5,0.8,-0.61,-1.3
COC(=O)C1=C(N)n2c(s/c(=C\c3cccnc3)c2=O)=C(C(=O)OC)C1c1cccnc1 (centres undefined),50,70*,0.3,0.5,nt,1.8
O=C(CCCc1ccccc1)N1CCN(c2ccc([N+](=O)[O-])cc2)CC1,17,6,0.9,0.8,1.1,-0.019
Cc1ccc(Cl)cc1NC(=O)CC(O)(C(F)(F)F)C(F)(F)F,37,75*,0.3,0.6,-0.47,-2.7*
COc1cc(C(=O)NC2=NCCS2)cc(OC)c1OC,-11,-6,1.1,1.1,0.33,-0.088
Cc1cc(C)cc(NC(=O)CSCc2nc3c(nnn3Cc3ccc(F)cc3)c(=O)[nH]2)c1,nt,nt,nt,nt,-0.96,-1
Cc1nc(NC(=O)c2ccccc2)sc1-c1csc(N)n1,54*,19,0.8,0.5,-0.07,0.35
COc1cccc(CN(CC(=O)NC2CCCC2)C(=O)Cn2nnc(-c3cccs3)n2)c1,97*,66*,0.3,0,0.13,-0.98
Cc1ccc(S(=O)(=O)NCCCN2CCOCC2)cc1C,nt,nt,nt,nt,0.44,0.54
O=C(Nc1cccc(Cl)c1)OCc1cncs1,87*,99*,0,0.1,1.6,-1.6
Cn1c(SCC(=O)c2ccccc2)nnc1-c1cnccn1,8,40,0.6,0.9,0.14,-0.53
Cc1cccc(C)c1-n1c(C)cc(/C=N/NC(N)=S)c1C,93*,91*,0.1,0.1,-0.24,-5.9*
Cc1ccc(C)c(N(C(=O)Cn2nnc(-c3cccs3)n2)C(C(=O)NC2CC2)c2ccc(C)o2)c1 (centres undefined),22,48,0.5,0.8,-4.3*,0.33
COc1cc(C(=O)Nc2ccc(Br)cc2C(=O)c2cc(OC)c(OC)c(OC)c2)cc(OC)c1OC,93*,68*,0.3,0.1,1.3,0.24

# Source: PubChem (several laboratories)
